CBX7 AlphaScr = blocks human CBX7 binding to H3K27me3 peptide; O95931; AlphaScreen His6-CBX7 / biotin-H3K27me3 peptide binding; hits give low values; normalised signal (fraction of DMSO) (no concentration beside the values); 66,000 tested, 1.1% active; AID 1224903; in the data active means normalised signal below about 0.5
Target sequence (O95931 whole entry, looked up): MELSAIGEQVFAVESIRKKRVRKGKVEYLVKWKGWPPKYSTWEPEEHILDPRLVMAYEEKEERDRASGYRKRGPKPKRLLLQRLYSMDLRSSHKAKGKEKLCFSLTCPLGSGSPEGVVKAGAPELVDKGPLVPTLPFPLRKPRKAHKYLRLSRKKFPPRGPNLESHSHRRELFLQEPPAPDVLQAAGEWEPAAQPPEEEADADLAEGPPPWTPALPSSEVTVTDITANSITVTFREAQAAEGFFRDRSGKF
Of the large screens only hits and unclear results are named; the others gave an inactive call; ! = not confirmed by another sample. The entries come from a sample that favours hits as a whole.

Cc1noc(C)c1S(=O)(=O)N1CCCC(C(=O)N2CCCCC2)C1 (stereo unspecified)	none
COc1ccc(CCNc2nc(-c3sc(N)nc3C)cs2)cc1OC	CBX7 AlphaScr 0.35
CCOc1cc([N+](=O)[O-])cc2c1C(=O)Nc1ccccc1O2	none
COc1cccc(-c2nc(-c3ccsc3)c(-c3ccccc3)[nH]2)c1OC	none
CC1CC(C)CN(S(=O)(=O)c2ccc(C(=O)Nc3nnc(-c4cccs4)o3)cc2)C1 (stereo unspecified)	none
COc1ccc(NC(=O)Cn2cc(S(=O)(=O)c3ccccc3)c(=O)c3ccccc32)cc1Cl	none
COc1cccc(-c2nc3sc4c(c3c(=O)n2Cc2c(F)cccc2Cl)CCCC4)c1	none
Cc1c(Cl)cccc1Nc1nc(-c2ccccn2)cs1	CBX7 AlphaScr 0.47
CCc1ccc(NC(=O)c2csc3c2CCCCC3)cc1	none
Cc1cc(C)c2oc(-c3ccc(NC(=O)CC(C)C)cc3)nc2c1	none
CC(C)CN(CC(C)C)S(=O)(=O)c1ccc(C(=O)Nc2nnc(-c3cccs3)o2)cc1	none
CCOC(=O)c1cccc(NC(=O)CCCN2C(=O)c3cccnc3C2=O)c1	none
c1ccc(-c2nnc3ccc(NC4CCCC4)nn23)cc1	none
O=S(=O)(Nc1nc2ccccc2nc1N1CCc2ccccc2C1)c1ccc(Br)cc1	CBX7 AlphaScr 0.4
Cc1ccc2nc(-c3c[nH]c4ccccc34)c(Nc3ccc4c(c3)OCO4)n2c1	none
O=C(Nc1nnc(-c2ccc(Cl)s2)o1)c1ccc(S(=O)(=O)N2CCCCC2)cc1	CBX7 AlphaScr 0.16
CC(=O)NC1(c2nnnn2-c2cccc(Cl)c2)CCCCC1	none
O=C(Nc1nnc(-c2ccccc2)o1)c1ccc(Cl)c(Cl)c1	none
COc1ccccc1-c1nnc(NC(=O)c2ccc(S(=O)(=O)N3CC(C)OC(C)C3)cc2)o1 (stereo unspecified)	none
O=C(Nc1ccc2oc(-c3ccncc3)nc2c1)c1ccc(-c2ccc(Cl)cc2)o1	none
COc1ccc(-c2nnc(NC(=O)c3ccc(S(=O)(=O)N4CC(C)OC(C)C4)cc3)o2)cc1 (stereo unspecified)	none
NC(=O)c1oc2ccccc2c1NC(=O)c1ccc(S(=O)(=O)N2CCCC2)cc1	none
COC(=O)c1c[nH]n2c(=O)c(Cc3ccccc3C)c(C)nc12	none
CCN(CC)S(=O)(=O)c1ccc(C(=O)Nc2nc3ccc4nc(C)sc4c3s2)cc1	none
CCC1CCCCN1S(=O)(=O)c1ccc(C(=O)Nc2nnc(-c3cccs3)o2)cc1 (stereo unspecified)	none
CCOC(=O)c1cnc2c(C)cc(C)cc2c1Nc1ccc(N2CCCCC2)cc1	CBX7 AlphaScr 0.28
CCCCCCCNC(=O)Cn1nc(-c2ccc(C)cc2)ccc1=O	none
CCc1ccc(NC(=O)c2cccc3c2C(=O)N(c2ccc(OC)cc2)C3)cc1	none
Cc1cccc(C)c1Nc1c(-c2ccc(Cl)cc2)nc2ncccn12	none
O=C1c2ccccc2C(Nc2ccc(F)cc2)N1c1ccccn1 (stereo unspecified)	none
O=C(CN1CCN(Cc2ccccc2Cl)C1=O)N1CCOCC1	none
CCC1CCCCN1S(=O)(=O)c1ccc(C(=O)Nc2nnc(C3CC3)o2)cc1 (stereo unspecified)	none
CC(CC(=O)NCCc1c[nH]c2ccccc12)CC1=NS(=O)(=O)c2ccccc2N1 (stereo unspecified)	none
O=C(Nc1nnc(-c2cccs2)o1)c1ccc(S(=O)(=O)N2CCOCC2)cc1	none
COc1cc(Nc2nc(-c3ccc(Cl)cc3)cs2)c(OC)cc1Cl	none
COc1cc(OC)cc(-c2nnc(NC(=O)c3ccc(S(=O)(=O)N4CC(C)OC(C)C4)cc3)o2)c1 (stereo unspecified)	none
Cc1ccc2nc(-c3ccccn3)c(NC3CCCC3)n2c1	CBX7 AlphaScr 0.121
CS(=O)(=O)CC[C@@H](C(=O)Nc1cccc(F)c1)N1Cc2ccccc2C1=O	none
Fc1ccc(-c2nc3ccccc3nc2-c2ccc(F)cc2)cc1	none
Cc1ccc(-n2ncc3c(N(CCO)CCO)ncnc32)c(C)c1	none
Cc1nnc(NC(=O)c2ccc(S(=O)(=O)N3CCCCCC3)cc2)o1	CBX7 AlphaScr 0.002
CC1CC(C)CN(C(=O)CN2C(=O)COc3ccc(S(=O)(=O)N4CCCCCC4)cc32)C1 (stereo unspecified)	none
CCN(CCNC(=O)c1ccc2nc(N3CCOCC3)sc2c1)c1ccccc1	none
O=C1CCc2cc(S(=O)(=O)N3CCC(C(=O)Nc4ccc(Cl)cn4)CC3)ccc2N1	none
C=CC1CCC(N(Cc2ccccc2)S(=O)(=O)c2ccc(C)cc2)C(O)C1 (stereo unspecified)	none
Cc1cccc(NC(=O)c2sc3ncnc(N4CCOCC4)c3c2C)c1	none
Cc1ccc(-n2ncc3c(NCCO)ncnc32)c(C)c1	none
Cc1cc(Cl)cc(Cl)c1OCC(=O)Nc1cccc(-c2nc3ncccc3o2)c1	none
CCc1nnc(NC(=O)c2ccc(S(=O)(=O)N3CCC(C)CC3)cc2)o1	none
CN(CCC#N)C(=O)c1cc2c(s1)-c1ccccc1OC2	none
Cc1ccc2nc(-c3ccccn3)c(Nc3ccc4c(c3)OCO4)n2c1	CBX7 AlphaScr 0.03
Cc1ccc2nc(SCC(=O)Nc3ccc(OC(F)(F)F)cc3)[nH]c2c1	none
COc1cc(Nc2nc(-c3ccc(C)cc3)cs2)c(OC)cc1Cl	CBX7 AlphaScr 0.46!
CCc1ccc(NC(=O)N(CCN2CCOCC2)Cc2ccc3c(c2)CCCN3CC)cc1	none
COc1ccccc1-c1nnc(NC(=O)c2ccc(S(=O)(=O)N(C)C)cc2)o1	CBX7 AlphaScr 0.036
CC(=O)Nc1nc(C)c(-c2csc(Nc3ccc(N)cc3)n2)s1	CBX7 AlphaScr 0.47
NC(=O)CSc1oc(-c2ccccc2)nc1S(=O)(=O)c1ccc(Br)cc1	none
Cc1cccn2c(Nc3ccc4c(c3)OCCO4)c(-c3ccc(N(C)C)cc3)nc12	CBX7 AlphaScr 0.41
COc1cc2[nH]c(=O)n(CCC(=O)N3CCN(c4ccccn4)CC3)c(=O)c2cc1OC	none
CCSc1nnc(-c2ccc3[nH]c(C)c(C)c3c2)n1-c1ccccc1	none
Cc1c(C(=O)Nc2ccc3c(c2)OCO3)sc2nc(-c3ccc(F)cc3)cn12	none
COc1ccc(NC(=O)c2c(NCc3cccs3)sc3c2CCCCC3)cc1	none
Cc1ccc(S(=O)(=O)NCCc2c(C)[nH]c3ccccc23)c(C)c1C	none
Cc1ccc(Nc2cc(C(=O)NCCc3ccccc3)c3ccccc3n2)cc1C	none
Cc1[nH]c2ccc(F)cc2c1CCNS(=O)(=O)c1ccc(F)cc1	none
Cc1c(C(=O)NCc2ccccc2)oc2ccc(S(=O)(=O)N3CCC4(CC3)OCCO4)cc12	none
CCc1nnc(SCC(=O)Nc2cccc(C)c2)nc1CC	none
O=c1oc2c3c4c(cc2c(C(F)(F)F)c1CCBr)CCCN4CCC3	none
CCOC(=O)c1cnc2ccc(OCC)cc2c1N1CCN(Cc2ccccc2)CC1	CBX7 AlphaScr 0.5
c1ccc(-c2nnc(-c3cccs3)c3nocc23)cc1	none
CCNC(=O)CC1Sc2ccccc2NC1=O (stereo unspecified)	none
CCOc1ccc(NC2c3ncccc3C(=O)N2Cc2ccc(F)cc2)cc1 (stereo unspecified)	CBX7 AlphaScr 0.5
COCc1nnc(NC(=O)c2ccc(S(=O)(=O)N3CCCC3)cc2)o1	none
Cc1[nH]c2ccc(-c3nnc(SCCO)n3-c3ccc(Br)cc3)cc2c1C	CBX7 AlphaScr 0.45
COc1cc(OC)cc(-c2nnc(NC(=O)c3ccc(S(=O)(=O)N4CCCC4)cc3)o2)c1	none
